Results taken from PubChem BioAssay AID651965 (National Center for Advancing Translational Sciences (NCATS), 2013).
About 6,400 (1.9%) of roughly 340,000 compounds were called active. Another 4% or so got no clear call; they are omitted. The call rests on the fitted dose curve; in most records, active means well fitted falling curve with a large enough effect; inconclusive means small, poorly fitted or top-dose-only effect; inactive means no such curve, though single readings can be large or run the other way. The list comes from a sample in which actives are over-represented; it also holds similar structures and randomly drawn compounds.

These molecules were tested against ATP-dependent Clp protease proteolytic subunit (Bacillus subtilis (strain 168)) (UniProt P80244) (assay: qHTS Assay for Activators of ClpP). Details: purified B. subtilis ClpP, FRET peptide cleavage, 20 min; series mostly up to 57.5 µM; activity change, negative = active: at the top concentration.
ATP-dependent Clp protease proteolytic subunit (Bacillus subtilis (strain 168)), sequence (P80244 whole entry, looked up): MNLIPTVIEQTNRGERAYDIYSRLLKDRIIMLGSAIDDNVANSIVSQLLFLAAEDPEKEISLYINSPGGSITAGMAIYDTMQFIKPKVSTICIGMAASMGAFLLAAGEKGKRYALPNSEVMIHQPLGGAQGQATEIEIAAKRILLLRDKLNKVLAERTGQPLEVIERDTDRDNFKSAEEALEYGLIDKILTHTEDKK
How it was run: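 Buffer: 100 mM Tris/HCl pH8, 100 mM KCl, 0.05% low protease BSA, 2.5% glycerol, 0.01% Tween-20. ClpP 10 microg/mL final; 20 min RT; delta FRET normalized to ADEP and DMSO controls.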
Further: the source files actives as falling curves though it sought activators and does not explain the sign; nearly all actives have a fitted effect of over 65% in size.
Potency means the concentration at half of the fitted maximal effect.

SMILES	activity change, negative = active	Potency
CCN(CC)c1ccc(/C=C/c2c(C)cnc3ccc(C)cc23)cc1	-0.826% (inactive)	–
CCN(CC(=O)Nc1ccccc1OC)C(=O)CC1CC2CCC1C2 (centres undefined)	–	35.5 µM (active)
CCCCCCCCN1C(=O)[C@H](CC(=O)NCc2cccc3ccccc23)C[C@@]2(C(=O)OC)CCCCC=C12	-9.24% (inactive)	–
Cc1ccc(NC(=O)c2ccco2)cc1	-1.1% (inactive)	–
Cc1ccc(C)c(C(O)c2ncc(-c3cccc4ccccc34)[nH]2)c1 (centres undefined)	4.92% (inactive)	–
Cc1ccc(NC(=O)CN(C)C(=O)COC(=O)c2nccnc2N)cc1	4.55% (inactive)	–
Cc1nc2ccccc2cc1O	–	3.55 µM (active)
O=C(c1cncc(Br)c1)N1CCN(c2ccc([N+](=O)[O-])cc2)CC1	–	28.2 µM (active)
Cc1ccc(C(=O)NCCSc2c(C)[nH]c3ccccc23)cc1C	-0.725% (inactive)	–
Cc1ccc(CN(Cc2cccnc2)C(=S)Nc2cccc(Cl)c2C)cc1	-1.41% (inactive)	–
CCCCNC(=O)C[C@@H]1C[C@@]2(C(=O)OCC)CCC=C2N(Cc2cccc3ccccc23)C1=O	0.695% (inactive)	–
COc1ccc(CC(N)c2csc(NC(=O)Cc3ccccc3)n2)cc1 (centres undefined)	-0.24% (inactive)	–
COc1ccc(OC)c(C(=O)c2ccc(Cl)cc2)c1	-4.97% (inactive)	–
COc1ccc(CCNC(=O)Cc2ccc(C)cc2)cc1OC	-6.51% (inactive)	–
O=C(COc1ccc2c3c(c(=O)oc2c1)CCCC3)NCC(O)c1ccccc1 (centres undefined)	3.98% (inactive)	–
COC(=O)c1cc(OC)c(OC)cc1NC(=O)C1CCCO1 (centres undefined)	–	20 µM (active)
COCCCNC(=O)c1ccc(-c2c(C)noc2C)c2ccoc12	-22.5% (inactive)	–
CCOc1ccc(CC(=O)NC2CCN(Cc3ccccc3)CC2)cc1	-5.77% (inactive)	–
N#CCCN(C(=O)COC(=O)c1ccc(S(=O)(=O)N2CCCCCC2)cc1)c1ccccc1	1.35% (inactive)	–
CC(C)c1cc(C(N)=O)c(NC(=O)c2cccc(COc3ccc(Br)cc3)c2)s1	–	25.1 µM (active)
Cc1cc(Nc2ccc(C)c(C)c2)n2ncnc2n1	0.336% (inactive)	–
COCCNC(=O)CSc1nc(-c2ccccc2)[nH]c1-c1ccc(C)cc1	–	31.6 µM (active)

SMILES	activity change, negative = active	Potency
NS(=O)(=O)c1ccc(NC2=CC(c3ccc(F)cc3)N(c3ccc(S(N)(=O)=O)cc3)C2=O)cc1 (centres undefined)	-19% (inactive)	–
CC(C)(C)OC(=O)N(Cc1ccccc1)Cc1ccc(OCc2cccc(NC(=O)c3ccccc3)c2)cc1	-13.9% (inactive)	–
CCS(=O)(=O)Nc1cccc(-c2cc(-c3ccccc3)c3cc(C)ccc3n2)c1	–	31.6 µM (active)
COc1cccc(C2C(C(=O)Nc3ccc(C)cc3C)=C(C)Nc3c(C(=O)Nc4ccccc4)cnn32)c1 (centres undefined)	-27.6% (inactive)	–
C=CCNC(=O)CSc1nc2sc(C)c(C)c2c(=O)[nH]1	-1.33% (inactive)	–
CC(=O)Nc1cc(-c2cccc(CO)c2)cn2c(-c3cccc(C(F)(F)F)c3)cnc12	-10.7% (inactive)	–
C=CCn1c(SCc2ccc(C(=O)NCCO)cc2)nc2ccccc2c1=O	-1.32% (inactive)	–
COc1cccc(-c2nnc(SCCOc3ccc4c(C)cc(=O)oc4c3)o2)c1	–	28.2 µM (active)
CCOC(=O)c1sc(C)c2c1NC(C)(c1cccc3ccccc13)NC2=O (centres undefined)	–	28.2 µM (active)
O=C(CSc1nnc(-c2ccco2)o1)NCC(=O)c1ccccc1	0.0274% (inactive)	–
COc1ccc(-c2cc(-c3ccc(F)cc3)nc3c2COc2ccccc2-3)cc1	4.12% (inactive)	–
CC1(C(=O)NS(=O)(=O)c2ccccc2)CCN1C(=O)c1ccccc1 (centres undefined)	-1.98% (inactive)	–
O=C(NCc1ccc2c(c1)OCO2)c1c(O)nc2sccn2c1=O	-1.8% (inactive)	–
COc1cc(Cn2c3ccc(NC(=O)CC(C)c4ccccc4)cc3c(=O)n2C)ccc1F (centres undefined)	4.54% (inactive)	–
CSc1ncnc2c1ncn2CCCNCC1CCCCC1	-2.79% (inactive)	–
O=C1NC[C@H](CCCCN2CCN(CCc3ccccc3)C(=O)C2=O)N(CC2CCCCC2)C1=O	-1.02% (inactive)	–
CCOC(=O)[C@]12CCCC=C1N(CCC1=CCCCC1)C(=O)[C@H](CC(=O)NCCCOC)C2	1.11% (inactive)	–
O=C(COC(=O)c1cc(S(=O)(=O)N2CCOCC2)ccc1Cl)NCCc1ccccc1	0.437% (inactive)	–
CCN1CCN(C(=O)CN(C)S(=O)(=O)c2ccc(OC)cc2)CC1	1.17% (inactive)	–
CN(C)C(=O)c1cccc(-c2cnc3c(NC=O)cc(-c4ccc(C(=O)N5CCOCC5)cc4)cn23)c1	-29.9% (inactive)	–
COC(=O)C1(C(=O)OC)C/C=C\CN(S(=O)(=O)c2ccccc2[N+](=O)[O-])CCC1	0.858% (inactive)	–
CCn1cc(/C=C(\NC(=O)c2ccc(C)cc2)C(=O)NCCN2CCOCC2)c2ccccc21	0.383% (inactive)	–

SMILES	activity change, negative = active	Potency
CC(C)(C)NC(=O)C(CCc1ccccc1)n1c(=O)c(-c2ccccc2)nc2ccccc21 (centres undefined)	-29.6% (inactive)	–
CC(C)N=C1CCCC1C(=S)SSC(=S)C1CCCC1=NC(C)C (centres undefined)	-0.251% (inactive)	–
Cc1cc(NC(C)C)n2c(nc3ccccc32)c1C#N	-1.59% (inactive)	–
COc1ccc2oc(=O)c(C(=O)NCc3ccccn3)cc2c1	–	10 µM (active)
CN(CCc1ccccn1)S(=O)(=O)c1ccc2c3c(cccc13)C(=O)N2	–	25.1 µM (active)
COc1ccc(OCCn2ccnc2C)cc1	–	3.16 µM (active)
OCC(O)C(O)C(O)C(O)C=Nc1ccc(/C=C/c2ccnc3ccccc23)cc1 (centres undefined)	0.863% (inactive)	–
O=C(O)c1ccc(/C=N/NC(=O)c2ccc(Br)cc2)cc1	-2.02% (inactive)	–
CCc1cccc(CC)c1NC(=S)Nc1ccc2cn[nH]c2c1	-18.4% (inactive)	–
COCCCNC(=O)c1cccc2c(-c3ccc(O)c(OC)c3)coc12	0.962% (inactive)	–
CN(C)c1ccc(/C=N/NC(=O)c2ccc(Cn3cc(Br)cn3)o2)cc1	-1.66% (inactive)	–
C=CCOc1ccccc1CNn1c(C)n[nH]c1=S	-5.37% (inactive)	–
COC(=O)Cc1c(-c2[nH]c3ccccc3c2CC(=O)OC)[nH]c2ccccc12	–	28.2 µM (active)
CCN(CC)CCn1c(N)c(S(=O)(=O)c2ccccc2)c2nc3ccccc3nc21	3.65% (inactive)	–
CC(C)c1ccc(Cn2c(COc3ccccc3)nc3ccccc32)cc1	-6.11% (inactive)	–
Cc1ccc(C(=O)NC(=S)NCCN2CCOCC2)cc1	–	28.2 µM (active)
CCC(C(=O)NCc1cccnc1)n1nc(C)c2sc3ccccc3c2c1=O (centres undefined)	3.56% (inactive)	–
O=C(N/N=C\C1CC=CCC1)c1ccc(Br)o1 (centres undefined)	-1.65% (inactive)	–
O=C(COc1coc(CN2CCN(c3ccccc3)CC2)cc1=O)N1CCc2ccccc21	–	28.2 µM (active)
COc1ccc(NC(=O)CCCC2CCCCC2)c(OC)c1	-2.51% (inactive)	–
